Experiment [1] can be described thus: binders of probe aFSTL3 on microarray, primary screen, stem cell growth factor project, biochemical, small-molecule microarray, fluorescence 635/667 (AID 1064).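 Also: measures binding of the biotinylated anti-FSTL3 antibody to printed compounds.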 The settings on record: higher = more signal.
Experiment [2] is described as follows: binders from COS7 lysate, DM2A8 probe, primary screen, torsin A project, cell lysate, small-molecule microarray, fluorescence 635/667 (AID 1065). The settings on record: higher = more signal, COS7 lysate expressing mutant human TOR1A.
Experiment [3] is described as follows: binders of probe aFGF2 on microarray, primary screen, stem cell growth factor project, biochemical, small-molecule microarray, fluorescence 635/667 (AID 1067).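 Also: measures binding of biotinylated aFGF2 protein to printed compounds on slides; z-score merges feature fluorescence and signal-to-noise across triplicate slides.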 The settings on record: higher = more signal.
Experiment [4] can be described thus: binders of probe aFGF10 on microarray, primary screen, stem cell growth factor project, biochemical, small-molecule microarray, fluorescence 635/667 (AID 1071).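 Also: score merges 667 nm spot intensity and signal to noise from triplicate slides.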 The settings on record: higher = more signal.
The target of experiment [5] is Neurogenic locus notch homolog protein 2 (Homo sapiens) (UniProt Q04721). Briefly: Notch2 binders on small-molecule microarrays, primary screen, biochemical, small-molecule microarray, 635 nm fluorescence, stem cell growth factors (AID 1073). As to conditions: Notch2 binding, higher = more signal.
Neurogenic locus notch homolog protein 2 (Homo sapiens), sequence (Q04721 whole entry, looked up, canonical isoform): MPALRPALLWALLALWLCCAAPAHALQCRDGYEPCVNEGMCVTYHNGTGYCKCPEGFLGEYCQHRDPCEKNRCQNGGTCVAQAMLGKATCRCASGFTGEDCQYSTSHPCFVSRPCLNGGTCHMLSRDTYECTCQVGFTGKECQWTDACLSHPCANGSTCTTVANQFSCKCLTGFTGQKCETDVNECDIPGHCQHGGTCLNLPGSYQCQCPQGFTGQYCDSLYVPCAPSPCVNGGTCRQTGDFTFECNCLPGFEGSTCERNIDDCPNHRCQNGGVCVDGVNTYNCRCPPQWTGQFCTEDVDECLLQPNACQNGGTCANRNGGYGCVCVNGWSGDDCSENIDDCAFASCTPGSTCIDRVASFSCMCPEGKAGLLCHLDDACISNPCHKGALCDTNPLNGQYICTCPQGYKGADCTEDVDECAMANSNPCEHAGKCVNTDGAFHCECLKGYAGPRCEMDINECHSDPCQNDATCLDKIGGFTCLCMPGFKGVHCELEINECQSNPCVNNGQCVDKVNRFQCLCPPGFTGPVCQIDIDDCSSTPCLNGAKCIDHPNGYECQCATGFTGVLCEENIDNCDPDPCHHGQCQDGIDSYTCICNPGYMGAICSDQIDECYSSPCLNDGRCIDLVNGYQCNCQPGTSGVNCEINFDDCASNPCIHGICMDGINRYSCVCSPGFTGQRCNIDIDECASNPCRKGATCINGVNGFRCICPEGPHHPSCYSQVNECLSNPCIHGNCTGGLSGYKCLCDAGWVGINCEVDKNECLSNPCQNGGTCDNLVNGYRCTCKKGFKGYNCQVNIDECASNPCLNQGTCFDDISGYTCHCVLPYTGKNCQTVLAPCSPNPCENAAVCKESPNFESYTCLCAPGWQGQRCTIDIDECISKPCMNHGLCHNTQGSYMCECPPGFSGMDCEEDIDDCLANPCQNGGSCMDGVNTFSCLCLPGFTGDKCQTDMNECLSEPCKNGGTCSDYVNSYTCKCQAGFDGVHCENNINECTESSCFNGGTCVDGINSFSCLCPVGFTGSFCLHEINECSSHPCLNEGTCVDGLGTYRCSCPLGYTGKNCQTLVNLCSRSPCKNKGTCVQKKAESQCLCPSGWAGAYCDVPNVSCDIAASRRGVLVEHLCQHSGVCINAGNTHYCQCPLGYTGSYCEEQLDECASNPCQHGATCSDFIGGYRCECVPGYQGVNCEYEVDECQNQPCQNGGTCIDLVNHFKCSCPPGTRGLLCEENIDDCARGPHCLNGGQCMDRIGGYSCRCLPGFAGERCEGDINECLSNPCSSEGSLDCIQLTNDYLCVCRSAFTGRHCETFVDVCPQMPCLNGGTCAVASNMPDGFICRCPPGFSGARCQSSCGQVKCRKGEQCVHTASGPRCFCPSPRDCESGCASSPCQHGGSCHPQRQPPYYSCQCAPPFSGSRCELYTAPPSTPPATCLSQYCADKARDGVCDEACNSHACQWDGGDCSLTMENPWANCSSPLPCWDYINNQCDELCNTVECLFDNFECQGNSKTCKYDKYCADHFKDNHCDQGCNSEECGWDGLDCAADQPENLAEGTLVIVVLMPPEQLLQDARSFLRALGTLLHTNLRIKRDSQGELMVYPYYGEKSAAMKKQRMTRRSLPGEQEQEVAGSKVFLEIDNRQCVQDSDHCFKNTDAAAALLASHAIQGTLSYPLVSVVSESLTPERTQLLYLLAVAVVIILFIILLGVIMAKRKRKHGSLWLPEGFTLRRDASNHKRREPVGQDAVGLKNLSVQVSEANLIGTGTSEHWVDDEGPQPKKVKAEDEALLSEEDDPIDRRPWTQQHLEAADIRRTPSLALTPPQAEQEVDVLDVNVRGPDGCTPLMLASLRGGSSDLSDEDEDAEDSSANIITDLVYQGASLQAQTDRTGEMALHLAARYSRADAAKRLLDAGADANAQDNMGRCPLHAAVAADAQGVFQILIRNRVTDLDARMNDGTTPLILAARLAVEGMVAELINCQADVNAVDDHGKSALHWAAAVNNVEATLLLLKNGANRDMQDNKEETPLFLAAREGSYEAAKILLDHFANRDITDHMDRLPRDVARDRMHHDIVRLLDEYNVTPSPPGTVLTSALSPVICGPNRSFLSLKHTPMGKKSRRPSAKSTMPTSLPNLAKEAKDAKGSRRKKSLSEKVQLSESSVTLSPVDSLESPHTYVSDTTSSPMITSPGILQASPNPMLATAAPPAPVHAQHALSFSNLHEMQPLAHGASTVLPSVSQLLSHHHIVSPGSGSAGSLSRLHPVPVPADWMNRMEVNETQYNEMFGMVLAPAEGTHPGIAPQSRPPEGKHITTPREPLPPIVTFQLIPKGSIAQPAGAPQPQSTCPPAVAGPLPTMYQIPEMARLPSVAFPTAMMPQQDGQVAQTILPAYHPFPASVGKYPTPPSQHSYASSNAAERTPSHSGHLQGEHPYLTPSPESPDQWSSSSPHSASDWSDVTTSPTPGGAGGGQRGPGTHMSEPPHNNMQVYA
Experiment [6] concerns the target Pro-neuregulin-1, membrane-bound isoform (Homo sapiens) (UniProt Q02297). Briefly: NRG1 binders on small-molecule microarrays, primary screen, psychiatric disease protein project, biochemical, small-molecule microarray, fluorescence 635/667 (AID 1075).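 Also: score combines 667 nm spot fluorescence with signal to noise.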 The settings on record: NRG1 binding, 635 nm fluorescence, higher = more signal.
For experiment [7], the system named is Neuregulin-1 EGF-like domain. Kind of experiment: binders of neuregulin-1 EGF-like domain, primary screen, biochemical, small-molecule microarray, 635 nm fluorescence (AID 1081).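 Also: binding of the protein to compounds printed on small-molecule microarray slides.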 The settings on record: small-molecule microarray binding, higher = more signal.
Experiment [8] in a line: FRG1 promoter luciferase signal modulators, primary screen, FRG1 inhibition for FSHD, cell-based, C2C12 myotubes, firefly/Renilla luciferase, luminescence (AID 1084). As to conditions: higher = more signal, called active from +8 up or from −8 down.
Experiment [9] in a line: binders of probe aFST on microarray, primary screen, stem cell growth factor project, biochemical, small-molecule microarray, fluorescence 635/667 (AID 1086).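 Also: score merges 667 nm fluorescence with signal-to-noise of each printed compound spot.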 As to conditions: higher = more signal.
A short description of experiment [10]: binders of probe aHhip on microarray, primary screen, stem cell growth factor project, biochemical, small-molecule microarray, fluorescence 635/667 (AID 1087).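 Also: score merges spot fluorescence at 667nm with spot signal to noise ratio.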 As to conditions: higher = more signal.
For experiment [11], the system named is PRMT1 (protein arginine N-methyltransferase 1). Briefly: PRMT1 binders on small-molecule microarrays, primary screen, biochemical, small-molecule microarray, 635 nm fluorescence (AID 1088).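 Also: binding of Prmt1 protein to compounds spotted on small-molecule microarray slides.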 The settings on record: small-molecule microarray binding, higher = more signal.
A short description of experiment [12]: yeast growth modulation, basal conditions, primary screen, YJM789 clinical isolate, OD600, 24 h (AID 1089).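 Also: growth of clinical yeast isolate S. cerevisiae YJM 789 seeded 1000 cells per well; test concentration not given here.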 As to conditions: S. cerevisiae YJM789 growth, higher = more signal, called active from +8 up or from −8 down.
Experiment [13] in a line: fission yeast growth modulation, primary screen, strain 972, OD600, 24 h, no modulator (AID 1090).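 Also: basal condition with compound alone and no growth modifier present; test concentration not given here.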 The settings on record: S. pombe 972 growth, higher = more signal, called active from +8 up or from −8 down.
The nature of experiment [14]: S. cerevisiae growth modulation with rapamycin, primary screen, strain BY4716, OD600, 96 h (AID 1091). Also: test concentration not given here. The settings on record: higher = more signal, called active from +8 up or from −8 down.
For experiment [15], the target named is Torsin-1A-interacting protein 2 (Homo sapiens) (UniProt Q8NFQ8). Briefly: LULL1 binders on small-molecule microarray, primary screen, cell lysate, human LULL1 lysate, 635/667 nm fluorescence (AID 1092).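 Also: score merges per-feature 667 nm fluorescence with signal-to-noise.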 As to conditions: hLULL1 lysate binding, 635 nm fluorescence, higher = more signal.
Torsin-1A-interacting protein 2 (Homo sapiens), sequence (Q8NFQ8 whole entry, looked up): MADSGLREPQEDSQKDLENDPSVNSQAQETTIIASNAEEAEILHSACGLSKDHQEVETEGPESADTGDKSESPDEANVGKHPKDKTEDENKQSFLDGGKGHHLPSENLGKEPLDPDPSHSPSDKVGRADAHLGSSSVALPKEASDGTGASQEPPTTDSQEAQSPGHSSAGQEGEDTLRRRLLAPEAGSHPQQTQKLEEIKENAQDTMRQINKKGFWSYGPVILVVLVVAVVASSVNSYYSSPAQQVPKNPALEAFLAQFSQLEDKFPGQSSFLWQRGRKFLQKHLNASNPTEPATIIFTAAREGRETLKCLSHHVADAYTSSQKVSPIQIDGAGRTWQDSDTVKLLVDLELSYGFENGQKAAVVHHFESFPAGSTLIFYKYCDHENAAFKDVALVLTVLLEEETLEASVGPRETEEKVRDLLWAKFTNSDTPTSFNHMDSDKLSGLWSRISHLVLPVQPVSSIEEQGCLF
The nature of experiment [16]: E. coli growth modulation, two-sided OD650, primary screen, E. coli filamentation project, strain DRC41, 24 h (AID 1093).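 Also: MC1000 strain lacking acrAB efflux and sulA so SOS filamentation is blocked; test concentration not given here.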 As to conditions: OD650, 24 h, higher = more signal, called active from +8 up or from −8 down.
Experiment [17] is described as follows: small-molecule microarray binders of probe aLefty2, primary screen, biochemical, biotinylated probe, 635/667 nm fluorescence (AID 1094).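 Also: score merges spot fluorescence near 667 nm with spot signal-to-noise ratio.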 The settings on record: higher = more signal.
In experiment [18] the test system is Noggin (protein binding on small-molecule microarray). Kind of experiment: Noggin binders on small-molecule microarray, primary screen, biochemical, 635/667 nm fluorescence (AID 1095).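 Also: score merges 667 nm feature fluorescence with signal to noise over triplicate slides.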 As to conditions: 635 nm fluorescence, higher = more signal.
For experiment [19], the target named is Neurogenic locus notch homolog protein 3 (Homo sapiens) (UniProt Q9UM47). Kind of experiment: NOTCH3 binders on small-molecule microarray, primary screen, biochemical, 635/667 nm fluorescence (AID 1096). The settings on record: NOTCH3 binding, 635 nm fluorescence, higher = more signal.
Experiment [20] can be described thus: small-molecule microarray binders of probe aEGFR, primary screen, biochemical, biotinylated probe, 635/667 nm fluorescence (AID 1097).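 Also: probe is a biotinylated anti-EGFR antibody binding compounds printed on slides; score combines fluorescence near 667 nm and signal to noise of each spot.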 The settings on record: higher = more signal.

This is an account of results in PubChem BioAssay.

Active and inactive are the calls of the source.

Pro-neuregulin-1, membrane-bound isoform (Homo sapiens), sequence (Q02297 whole entry, looked up, the tested form may be a part, canonical isoform): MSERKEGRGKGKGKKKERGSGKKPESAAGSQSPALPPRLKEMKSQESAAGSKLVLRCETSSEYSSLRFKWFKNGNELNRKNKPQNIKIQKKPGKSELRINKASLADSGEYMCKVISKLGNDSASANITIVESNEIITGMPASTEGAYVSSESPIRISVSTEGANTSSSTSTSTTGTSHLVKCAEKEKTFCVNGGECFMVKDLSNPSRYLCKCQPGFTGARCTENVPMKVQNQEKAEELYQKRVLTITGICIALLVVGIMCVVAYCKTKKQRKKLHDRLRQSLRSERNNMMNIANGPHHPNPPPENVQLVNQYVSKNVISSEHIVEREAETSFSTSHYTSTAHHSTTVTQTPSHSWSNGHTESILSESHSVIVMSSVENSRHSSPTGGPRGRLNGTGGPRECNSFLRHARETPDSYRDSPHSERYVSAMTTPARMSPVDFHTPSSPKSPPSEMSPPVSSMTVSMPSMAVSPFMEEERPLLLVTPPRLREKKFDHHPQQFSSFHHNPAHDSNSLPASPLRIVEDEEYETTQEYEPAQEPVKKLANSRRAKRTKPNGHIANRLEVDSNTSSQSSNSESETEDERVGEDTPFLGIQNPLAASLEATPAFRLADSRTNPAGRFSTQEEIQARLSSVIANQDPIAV

Take `C=C(/C(=C/C[C@H](OC(=O)c1ccncc1)c1cccc(OCCO)c1)c1cc(C(=O)OC)ccc1OC)C(C)C`: the composite z-score is -0.0743 in experiment [1]; 1.66 in experiment [2]; -0.113 in [3]; 0.382 in experiment [4]; 0.191 in experiment [5]; -0.389 in experiment [6]. The composite z-score in [7] is 0.73; in experiment [9], -0.179; in [10], -0.0631; in experiment [11] it was 1.26; in [15], 1.23; in experiment [17], -0.192. Further, the composite z-score was 0.126 in experiment [18], 0.436 in experiment [19] and -0.112 in experiment [20]. Also, the z-score in [8] is -1.23 (inactive); in [12], 0.195 (inactive); in experiment [13] it was -0.382 (inactive); in experiment [14], 0.947 (inactive); in experiment [16], 1.22 (inactive).
In the case of `[N-]=[N+]=NCc1ccccc1C[C@]1(C(=O)NCc2ccccc2)N=C(c2ccc(OCCCO)cc2)O[C@H]1c1ccccc1`, the composite z-score in experiment [1] was found to be 1.45; in experiment [2] it was 1.21; in [3], 0.135; in experiment [4], 0.17; in [5] it was 1.15; in experiment [6], 0.994. Besides, the composite z-score in experiment [7] was 0.97; in experiment [9], 0.407; in experiment [10], -0.224; in experiment [11], 0.544; in experiment [15], 2.47; in experiment [17] it was 0.52. For the same compound, the figures for the composite z-score in [18], in experiment [19] and in [20] were -0.577, 0.224 and 0.1, respectively. Moreover, the z-score was -2.74 (inactive) in experiment [8]; 2.2 (inactive) in [12]; 2.85 (inactive) in [13]; 35.5 (active) in experiment [14]; 1.85 (inactive) in experiment [16].
As to `O=C(NC1CC1)[C@@H]1c2ccccc2C(=O)N(Cc2ccccc2C(F)(F)F)[C@H]1c1ccc(CO)cc1`, the composite z-score was -0.432 in experiment [1]; 0.436 in [2]; -0.116 in experiment [3]; 0.39 in [4]; 0.693 in [5]; 0.988 in experiment [6]. Also, the composite z-score in [7] is 1.26; in experiment [9], 0.336; in experiment [10] it was -0.226; in [11], 1.57; in experiment [15], 2.27; in experiment [17], -0.15. In addition, the results for the composite z-score in experiment [18], in [19] and in experiment [20] were 0.458, 1.13 and -0.039, respectively. The z-score in experiment [8] was -1.64 (inactive); in experiment [12] it was -0.541 (inactive); in experiment [13] it was -1.77 (inactive); in [14], -0.731 (inactive); in experiment [16], 1 (inactive).
On to `C=CCC1(CC=C)C[C@H]2CO[C@H](c3ccc(OC)cc3)N2C1=O`, for which the composite z-score was 0.79 in experiment [1]; 0.533 in [2]; -0.107 in experiment [3]; 0.201 in experiment [4]; -0.412 in experiment [5]; 0.0973 in [6]. The composite z-score is 0.523 in [7]; 0.132 in experiment [9]; -0.0994 in experiment [10]; -0.109 in experiment [11]; 0.288 in [15]; 0.109 in experiment [17]. Further, the composite z-score in experiment [18] is 0.377; in experiment [19] it was -0.638; in experiment [20] it was -0.0204. Also, the z-score in experiment [8] was -0.465 (inactive); in experiment [12], -0.137 (inactive); in experiment [13], -2.77 (inactive); in experiment [14], -0.484 (inactive); in experiment [16] it was 2 (inactive).
With `C=CCC(OC(C)=O)[C@@H]1[C@@H](N(Cc2cccc3ccccc23)C(=O)c2cccc3ccccc23)c2cc(OCCCO)ccc2N1C(=O)Cc1ccc(OC)cc1` (stereo not given in full), the composite z-score is -0.0733 in [1]; -0.136 in experiment [2]; -0.0569 in experiment [3]; 0.108 in [4]; 0.568 in experiment [5]; 0.123 in [6]. Besides, the composite z-score in experiment [7] was 0.193; in [9] it was 0.03; in experiment [10] it was -0.0994; in experiment [11] it was 0.435; in [15], 1.52; in [17], -0.121. Besides, the composite z-score is 0.0439 in [18], 0.171 in [19] and 0.0073 in experiment [20]. The z-score in experiment [8] is -1.64 (inactive); in experiment [12], -1.17 (inactive); in experiment [13] it was -1.59 (inactive); in [14] it was -0.8 (inactive); in experiment [16] it was 2.09 (inactive).
